Rows were chosen to be rich in hits. Some 17% of all compounds tested hit in one or more screens of this group.
TDP1 block = inhibitors of human tyrosyl-DNA phosphodiesterase TDP1 | Q9NUW8 | recombinant TDP1, AlphaScreen DNA substrate cleavage | Potency, µM (doses to about 130 µM), hits mostly inhibitors | actives 0.28% (n = 350,000) | AID 485290; also: nearly all actives have a fitted effect of over 40% in size
Target sequence (Q9NUW8 whole entry, looked up): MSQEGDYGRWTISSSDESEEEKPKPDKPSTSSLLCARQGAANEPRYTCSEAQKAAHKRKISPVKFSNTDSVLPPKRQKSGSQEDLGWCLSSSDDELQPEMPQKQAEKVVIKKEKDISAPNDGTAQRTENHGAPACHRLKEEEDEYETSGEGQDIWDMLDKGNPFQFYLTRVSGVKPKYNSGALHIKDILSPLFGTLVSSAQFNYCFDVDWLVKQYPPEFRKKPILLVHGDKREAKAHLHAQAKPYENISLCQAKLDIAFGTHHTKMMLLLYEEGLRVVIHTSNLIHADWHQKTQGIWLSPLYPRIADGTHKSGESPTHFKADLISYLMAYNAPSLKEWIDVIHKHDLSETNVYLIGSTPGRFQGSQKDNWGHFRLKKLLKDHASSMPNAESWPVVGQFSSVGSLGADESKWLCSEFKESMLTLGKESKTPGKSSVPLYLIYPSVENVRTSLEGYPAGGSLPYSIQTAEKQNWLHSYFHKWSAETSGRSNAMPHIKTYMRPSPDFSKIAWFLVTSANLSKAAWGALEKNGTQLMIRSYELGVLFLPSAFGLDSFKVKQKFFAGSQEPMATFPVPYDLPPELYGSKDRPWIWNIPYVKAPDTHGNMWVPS
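Recombinant human Tdp1 (E. coli-expressed, 1 nM final) preincubated with compounds 15 min at room temperature, then 5'-biotin/3'-phosphotyrosine-FITC DNA substrate (15 nM final) added for 5 min. AlphaScreen beads (10 ug/ml final) added 10 min; cleavage lowers signal.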
ClpP mod = qHTS Assay for Activators of ClpP; actives 1.9% (n = 340,000); ATP-dependent Clp protease proteolytic subunit (Bacillus subtilis (strain 168)), P80244; AID 651965, 2013; Potency, µM (titrated, usually from 57.5 µM); purified B. subtilis ClpP, FRET peptide cleavage, 20 min; active = well fitted falling curve with a large enough effect; inconclusive = small, poorly fitted or top-dose-only effect; inactive = no such curve, though single readings can be large or run the other way; also: the source files actives as falling curves though it sought activators and does not explain the sign; nearly all actives have a fitted effect of over 65% in size
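ClpP 10 microg/mL final, pH 8 Tris/KCl buffer with BSA, glycerol, Tween-20; compound pinned in; FRET-FV substrate; RT 20 min; Ex320/Em430; ΔFRET vs ADEP 5.8 microM, DMSO, no enzyme.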
DT40 TDP1 CPT = DT40-hTDP1 cell growth loss with CPT; AID 686979; actives 12% (n = 420,000); chicken DT40 Tdp1-/-;hTDP1 cells + 20 nM CPT, ATP luminescence, 48 h; Potency, µM (titrated, usually from 46.2 µM), actives largely listed as inhibitors; also: nearly all actives have a fitted effect of over 55% in size
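Cell growth measured by CellTiter-Glo luminescence after a minimum 48 h, 37 C compound exposure with 20 nM CPT in Tdp1-knockout DT40 cells stably expressing hTDP1, seeded 400/well; qHTS titration format.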
TDP1 cell noCPT = qHTS for Inhibitors of human tyrosyl-DNA phosphodiesterase 1 (TDP1): qHTS in cells in absence of CPT; Potency, µM (titrated, usually from 46.2 µM), hits mostly inhibitors; actives 15% (n = 420,000); DT40 Tdp1-/- hTDP1 cells, no CPT, ATP luminescence, 48 h; also: nearly all actives have a fitted effect of over 55% in size
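Compound effects on proliferation are scored in DT40 Tdp1-/-;hTDP1 cells in the absence of CPT. ATP levels (CellTiter-Glo luminescence) are recorded after a ≥48 hr, 37 °C incubation.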
Numbers stand for hits; – = inactive; ? = inconclusive; · = no result given; [ ] = dose if it differs, or a comment. Unless noted, calls follow the shape of the dose curve; as a rule, active = well fitted curve in the direction sought with a large enough effect; inconclusive = small, poorly fitted or top-dose-only effect, or another doubt; inactive = no such curve, though single readings can be large; an effect the other way counts as inactive or inconclusive.

SMILES	TDP1 block	ClpP mod	DT40 TDP1 CPT	TDP1 cell noCPT
COc1ccc(NC(=O)Cn2c(=O)nc(-c3ccccc3)c3ccccc32)cc1OC	–	–	?	?
CCCCCCCC(=O)Nc1cc(C(=O)NCc2ccc(C)cc2)ccc1N1CCC2(CC1)CC(c1cccc(Br)c1)=NO2	–	–	?	?
CCC(=O)N1CCc2cc(S(=O)(=O)NC(Cc3ccccc3)C(=O)Nc3ccc(C)cc3)ccc21 (stereo not given)	–	–	16.4µM	?
COc1ccc(S(=O)(=O)N2CCc3ccccc32)cc1C(=O)Nc1cccnc1	–	·	–	–
Cc1ccc(-n2nnnc2Sc2nc([N+](=O)[O-])nn2C)c(C)c1	·	–	16.4µM	?
COC(=O)C1(Cc2ccc3c(c2)CCC3)Cc2ccc3c(c2C1=O)CCC3 (stereo not given)	·	–	21µM	?
Cc1ccc(NC(=O)CSc2nc(-c3ccco3)cc(C(F)(F)F)n2)cc1	–	?	2.06µM	3.26µM
C[C@H]1Cc2c(COc3ccccc3)nc3c(c2CO1)CN(C(=O)C1CC1)CC3	–[21 µM]	·	·	·
CCCNC(=O)C1(C)CCN(C(=O)c2ccc3sccc3c2)C1 (stereo not given)	·	–	–	–
Cc1ccc(CCNS(=O)(=O)c2ccc3c(c2)C(C(C)C)C(=O)N3)cc1 (stereo not given)	–	–	?	21µM
c1cncc(-c2cncnc2NC2CCNCC2)c1	·	·	16µM	–
Cc1ccccc1N1C(=O)c2sc3nc4c(c(=O)n3c2C1=O)CCC4	–	–	5.8µM	18µM
CCN(CC)c1ccc(/C=C2\C(=O)c3ccc(C(=O)O)cc3C2=O)cc1	–	–	–	–
CC(=O)N1c2ccc(S(=O)(=O)N3CCC(C(=O)N4CCCCC4)CC3)cc2CC1C (stereo not given)	–	–	?	?
COc1ccc2c(c1)-c1nc(NC(=O)c3ccc(C)cc3)sc1CC2	–	?	?	?
COc1ccc(S(=O)(=O)N(CC(=O)Nc2cc(Cl)ccc2C)Cc2ccccc2)cc1OC	–[12.3 µM]	–	14.6µM	?
O=C(CSc1nc(NS(=O)(=O)c2ccccc2)cc(=O)[nH]1)Nc1ccccc1Cl	–	·	–	–
COC(=O)c1ccc2nc(-c3ccc(Cl)cc3)c(Cc3ccc(OC)cc3C)n2c1	·	–	?	?
CCC1(C2CCN(C(=O)c3ccccc3Cl)CC2)NC(=O)N(CCc2scnc2C)C1=O (stereo not given)	·	·	–	–
CCCOc1ccc(C(=O)CCC(=O)OCC(=O)N(CC)c2c(N)n(Cc3ccccc3)c(=O)[nH]c2=O)cc1	·	–	–	?
Cc1ccc(O)c(NC(=O)c2cccc(NC(=O)c3ccco3)c2)c1	–	–	?	23µM
CCOc1cc(/C=N/O)ccc1OCc1ccc(C)cc1	–	–	?	23µM
O=[N+]([O-])c1ccccc1C(=Nc1ccccc1)c1c(O)cc(O)cc1O	·	–	?	18.4µM
CCSc1nc(O)cc(=O)[nH]1	–	–	–	–
COC(=O)c1c(NC(=O)c2nc(SCc3ccc(C)cc3)ncc2Cl)sc2c1CCCC2	–	–	–	–
SMILES	TDP1 block	ClpP mod	DT40 TDP1 CPT	TDP1 cell noCPT
Cc1ccc(OCCC(=O)OCC(=O)NC2CCS(=O)(=O)C2)cc1 (stereo not given)	–	·	–	–
CC(C)=NO[C@@H](C)c1cc(-c2c(C)cc(C)cc2C)no1	–[21 µM]	·	·	·
O=C(CSc1nc2ccccc2n1Cc1ccccc1)NCc1ccccc1	–	–	–	23µM
Cc1ccccc1NC(=O)c1cc[n+]([O-])cc1	–	·	–	–
CCOC(=O)N1CCc2c(sc(NCc3sccc3C)c2C(=O)Nc2cc(Cl)ccc2OC)C1	–	–	–	?
CC(=O)Nc1ccc2nc(SCCOc3ccccc3Cl)sc2c1	–	–	?	23.1µM
COc1cc(C)ccc1OCCOCCOc1cc(C)c(C)cc1Br	–	–	?	?
CCCCc1ccc(/C(C)=N/Nc2cc(N3CCOCC3)nc(C)n2)cc1	·	–	?	23µM
COc1ccc(N(Cc2cc3cccc(C)c3[nH]c2=O)C(=O)c2cccc(Cl)c2)cc1	–	?	10µM	8.2µM
CCOC(=O)C(CN1CCCC1)c1ccccc1 (stereo not given)	–	–	–	–
CSC1=C(C#N)C(c2ccc(Cl)cc2)C2=C(CC(C)(C)CC2=O)N1 (stereo not given)	–	–	0.92µM	0.92µM
CC1=NN(C(N)=S)C(=O)C1N=Nc1cccc(Cl)c1C (stereo not given)	·	–	13µM	8.2µM
Cc1c(Cl)c([N+](=O)[O-])nn1Cc1ccc(C(=O)N/N=C\c2cccc(Br)c2)o1	–	–	?	?
O=C1SCCN1N=Cc1ccc([N+](=O)[O-])o1	·	·	8.2µM	18µM
CCCN1CCN(CCCNC(=O)c2cc3c(Cl)nc4ccccc4c3s2)CC1	–	–	?	?
COc1ccc(CNC(=O)Cn2nnc(-c3ccc(C(F)(F)F)cc3)n2)cc1	–	–	–	–
O=C(COc1cc(F)ccc1[N+](=O)[O-])Nc1cccc(S(=O)(=O)NC2=NCCC2)c1	–	–	–	–
Cc1ccc(Cc2c(-c3ccc(F)cc3)nc3cc(C)ccn23)cc1	·	–	?	16.4µM
CCOC(=O)C1=C(N)Oc2cc(O)ccc2C1c1cccc([N+](=O)[O-])c1 (stereo not given)	–	·	?	16.4µM
Cc1ccc(O)c(NC(=O)c2ccco2)c1	–	–	?	–
Cc1ccsc1/C=C(\C(=O)c1ccc(OC(C)C)cc1)c1nc2ccccc2o1	–	·	16.4µM	18.4µM
CCC(=O)Oc1ccc(C/C(=N\O)c2ccc(O)cc2O)o1	–	–	?	18.4µM
CCCn1c2ccccc2c2cnn(CC(=O)NCCCN3C(C)CCCC3C)c(=O)c21 (stereo not given)	–	–	?	?
CN(CC(=O)Nc1ccccc1Br)C(=O)c1ccccc1-c1nc2ccccc2s1	–	28µM	–	–
Cc1cnc2c(N)cc(C)c(C)c2c1	·	–	–	?
SMILES	TDP1 block	ClpP mod	DT40 TDP1 CPT	TDP1 cell noCPT
C[C@@H]1CC[C@H]2[C@H](C)[C@H]3CC[C@H]4C5[C@@H](O)CC6=CC(=O)CC[C@]6(C)[C@H]5C[C@H]4C3C(=O)N2C1 (stereo not given in full)	–	·	?	?
CC(C)C(=O)NC(=S)/C=C1/N(C)c2ccccc2C1(C)C	–	–	18µM	8.2µM
O=C(C[C@@H]1C/C=C\C[C@H](Cc2ccc(F)cc2)C(=O)OCCNC1=O)NCCO	–	–	–	–
NC(c1csc(Nc2ncccn2)n1)C1CCCCC1 (stereo not given)	·	–	?	?
CCOc1ccccc1CNC(=O)C1CCN(C(=O)N2CC(CC)Oc3ccc(C)cc32)CC1 (stereo not given)	–	–	13µM	18µM
C=C1C(=O)[C@]23C[C@H]1CC[C@H]2[C@]1(C)[C@@H](OC(C)=O)CC[C@@](C)(C(=O)O)[C@H]1C[C@@H]3O	·	–	1µM	1µM
CCOc1ccc(CCNC(=O)c2ccc(-c3nc(CSc4ccc(C)cc4)c(C)o3)cc2)cc1	–	–	–	–
O=C1CCC(C(=O)OCC(=O)Nc2ccc(SC(F)F)cc2)=NN1	·	–	–	–
Cc1ccc2c(c1)N=C(c1ccc(Cl)cc1)CO2	–	?	?	23.1µM
CC1OC(CCc2cccc(Cl)c2)Cc2[nH][nH]c(=O)c21 (stereo not given)	·	–	–	–
COc1cc(O)c2c(c1)OC(c1ccc(O)cc1)CC2=O (stereo not given)	·	–	?	16µM

Screens deposited in PubChem by National Center for Advancing Translational Sciences (NCATS).
